Measurements published in article PMC4552634, “A New Set of Chemical Starting Points with Plasmodium falciparum Transmission-Blocking Potential for Antimalarial Drug Discovery” (PLoS ONE, 2015).
Out of some 13,000 compounds screened, about 3,200 (25%) showed an effect of 50% or more. Some of the results follow.

System: P. falciparum stage V gametocytes
Design: BacTiter-Glo ATP luminescence viability of purified stage V gametocytes in 384-well plates, per cent inhibition versus DMSO
Settings: 48 h, 5 µM; inhibitor

Compared with `CC1CN(c2ccc3occ(C(=O)Nc4ccc(-c5ccncc5)c(Cl)c4)c3c2)CC(C)N1C` (stereo not drawn) [TCMDC-141360], `O=C(Nc1cccc(-c2ccc(-c3nc4ccccc4[nH]3)s2)c1)c1ccncc1` [TCMDC-136956] is lower in “% Inhibition” value: 38.63% for the first, 6.685% for the second.

First: CCCN1CCN(CCCCNc2c3ccccc3nc3ccccc23)CC1 [TCMDC-137576]
Second: CCCN1CCN(CCCNc2c3ccccc3nc3ccccc23)CC1 [TCMDC-137478]
The “% Inhibition” value of the first is lower: 93% for the first, 97.73% for the second.

Going from `CC(C)CN1CCN(CCNc2c3ccccc3nc3ccccc23)CC1` [TCMDC-138008] to `CCCN1CCN(CCNc2c3ccccc3nc3ccccc23)CC1` [TCMDC-137549], the “% Inhibition” value rises from 92.54% to 102.5%.

Going from `COc1cc2nc(NCCN3CCOCC3)n3nc(-c4ccccc4)nc3c2cc1OC` [TCMDC-124407] to `CCOC(=O)N1CCN(CCCNc2c3ccccc3nc3ccccc23)CC1.Cl` [TCMDC-137544], the “% Inhibition” value rises from -12.35% to 15.5%.

Compared with `O=C1NC(C(=O)Nc2ccccc2)C(c2ccccc2)S1` (stereo not drawn) [TCMDC-131740], `Cc1[nH]c(C)c(-c2ccc(Oc3ccccc3)cc2)c(=O)c1Br` [TCMDC-137410] is higher in “% Inhibition” value: 2.02% for the first, 67.24% for the second.

Going from `O=C(Nc1ccc(-c2ccc(-c3nc4ccccc4[nH]3)s2)cc1)Nc1ccc(F)c(F)c1F` [TCMDC-133236] to `Cc1noc(C)c1-c1cccc(CNCc2cccc(-c3ccc(-c4nc5cccc(C)c5[nH]4)cc3)c2)c1.O=C(O)C(F)(F)F` [TCMDC-133056], the “% Inhibition” value falls from -3.503% to -10.48%.

Compared with `CCC[C@@H]([C@@H](CC1CCCCC1)C(=O)N[C@H](C(=O)Nc1nccs1)C(C)(C)SCCNC(=O)OCc1ccccn1)N(O)C=O` [TCMDC-137794], `Cc1ccc2[nH]ncc2c1N(CC1CCCCC1)c1ccnc(Nc2ccc(OCC(O)CN3CC=CCC3)cc2)n1` (stereo not drawn) [TCMDC-138794] is higher in “% Inhibition” value: 19.2% for the first, 108.6% for the second.

Compared with `O=C(N/C=N/c1cc([N+](=O)[O-])c(-c2ccncc2)n1-c1ccccc1)c1cccc(O)c1` [TCMDC-125648], `CC(=O)CSC(C=Cc1ccc(N(C)C)cc1)=Nc1ccccc1` [TCMDC-137558] is higher in “% Inhibition” value: -19.59% for the first, -4.21% for the second.

Compared with `O=c1ccccn1CCCC1CCCCN1` (stereo not drawn) [TCMDC-140731], `Cc1noc(-c2ccccc2)c1CN1CCCC2(CC(C(=O)NCc3cccc(F)c3F)=NO2)C1` (stereo not drawn) [TCMDC-136606] is lower in “% Inhibition” value: 9.489% for the first, -21.45% for the second.

Going from `Oc1ccccc1CN(CCCN(Cc1ccccn1)Cc1ccccc1O)Cc1ccccn1` [TCMDC-138469] to `CCCCN(CCCC)Cc1cc2ccccc2cc1O` [TCMDC-137590], the “% Inhibition” value falls from 77.52% to -20.89%.

Going from `Oc1ccc(OCc2ccccn2)cc1` [TCMDC-125881] to `Cc1[nH]c(C)c(-c2ccc(OCc3ccccc3)cc2)c(=O)c1Br` [TCMDC-138901], the “% Inhibition” value rises from 0.9057% to 61.61%.

First: COc1nc(Nc2cccc(C)c2)nc(OC)n1 [TCMDC-124204]
Second: COc1ccc(Nc2nccc(N3CCC(NC(=O)Nc4cc(C)ccc4C)C3)n2)cc1 (stereo not drawn) [TCMDC-133615]
The “% Inhibition” value of the first is higher: -12.01% for the first, -63.4% for the second.

Going from `CN(C)C(CNc1ncnc2cc(Cl)ccc12)Cc1ccccc1` (stereo not drawn) [TCMDC-124600] to `CN(C)c1ccc2c(c1)Sc1cc(N(C)C)ccc1N2C(=O)CCCC(=O)O` [TCMDC-125778], the “% Inhibition” value rises from -0.01557% to 104%.

Compared with `Cc1c(Cl)cccc1S(=O)(=O)N1CCCCC(c2ccc(C(F)(F)F)cc2)=N1` [TCMDC-134534], `Cc1[nH]c(C)c(-c2ccc(Oc3ccc(Cl)cc3)cc2)c(=O)c1Br` [TCMDC-137420] is higher in “% Inhibition” value: -14.43% for the first, 17.1% for the second.

Compared with `CN(C)c1ccc2c(c1)Sc1cc(N(C)C)ccc1N2C(=O)c1cccc(C(=O)O)c1` [TCMDC-124169], `O=C(Nc1cc(Cl)ccc1O)c1ccc(Oc2ccc(C(=O)Nc3cc(Cl)ccc3O)cc2)cc1` [TCMDC-124084] is lower in “% Inhibition” value: 30.57% for the first, -31.23% for the second.

Going from `O=C(Nc1ccc(Cl)cc1)N[C@H]1CCN(CCCCCNC(=O)C2CC2c2ccc(Cl)c(Cl)c2)C1` (stereo partly drawn) [TCMDC-136262] to `O=C(Nc1ccc(Cl)cc1F)N[C@H]1CCN(CCCCCNC(=O)C2CC2c2ccc(Cl)c(Cl)c2)C1` (stereo partly drawn) [TCMDC-136269], the “% Inhibition” value falls from 1.23% to 0.8246%.

First: O=C(Nc1ccc(Cl)cc1Cl)NC1CCN(CCCCCNC(=O)C2CC2c2ccc(Cl)c(Cl)c2)CC1 (stereo not drawn) [TCMDC-136257]
Second: O=C(Nc1ccc(Cl)cc1Cl)N[C@H]1CCN(CCCCCNC(=O)C2CC2c2ccc(Cl)c(Cl)c2)C1 (stereo partly drawn) [TCMDC-136268]
The “% Inhibition” value of the first is higher: 1.836% for the first, -5.844% for the second.

First: O=C(Nc1ccc(Cl)cc1F)NC1CCN(CCCCCNC(=O)C2CC2c2ccc(Cl)c(Cl)c2)CC1 (stereo not drawn) [TCMDC-136258]
Second: O=C(Nc1ccc(F)cc1F)NC1CCN(CCCCCNC(=O)C2CC2c2ccc(Cl)c(Cl)c2)CC1 (stereo not drawn) [TCMDC-136253]
The “% Inhibition” value of the first is higher: 66.19% for the first, -52.54% for the second.

First: O=C(Nc1cc(Cl)ccc1Cl)N[C@H]1CCN(CCCCCNC(=O)C2CC2c2ccc(Cl)c(Cl)c2)C1 (stereo partly drawn) [TCMDC-136265]
Second: O=C(Nc1cccc(Cl)c1Cl)N[C@H]1CCN(CCCCCNC(=O)C2CC2c2ccc(Cl)c(Cl)c2)C1 (stereo partly drawn) [TCMDC-136267]
The “% Inhibition” value of the first is higher: 55.1% for the first, -46.93% for the second.

First: O=C(Nc1cc(Cl)cc(Cl)c1)N[C@H]1CCN(CCCCCNC(=O)C2CC2c2ccc(Cl)c(Cl)c2)C1 (stereo partly drawn) [TCMDC-136273]
Second: Cc1ccc(C)c(NC(=O)NC2CCN(c3ccnc(Nc4ccc(F)cc4)n3)C2)c1 (stereo not drawn) [TCMDC-133601]
The “% Inhibition” value of the first is higher: 86.02% for the first, -9.129% for the second.

First: C=CCOc1ccc(-c2c(C)[nH]c(C)c(Br)c2=O)cc1 [TCMDC-135042]
Second: Cc1[nH]c(C)c(-c2ccc(OCc3ccc(F)cc3)cc2)c(=O)c1Br [TCMDC-138928]
The “% Inhibition” value of the first is higher: 74.1% for the first, 4.156% for the second.

Going from `Cc1[nH]c(C)c(-c2ccc(Oc3ccc([S+](C)[O-])cc3)cc2)c(=O)c1Br` (stereo not drawn) [TCMDC-137400] to `Cc1[nH]c(C)c(-c2ccc(Oc3ccc(F)cc3)cc2)c(=O)c1Br` [TCMDC-137402], the “% Inhibition” value rises from 34.54% to 76.64%.

For `Cc1[nH]c(C)c(-c2ccc(-c3ccc(F)cc3)cc2)c(=O)c1Br` [TCMDC-137421], the “% Inhibition” value was 28.52%.
